Anesthetic bind: binds horse apoferritin like a general anesthetic. apoferritin/1-aminoanthracene competitive binding, fluorescence. Potency, µM (doses to about 77.5 µM), for the others: at the top dose activity change, negative = displacement, usual class: inhibitors. hit rate 0.074% among 350,000. AID 485281; note: % is set by controls: 0 for no effect and ±100 for the full control effect; nearly all actives have a fitted effect of over 20% in size
Target sequence (P02791 2-175 limits assumed): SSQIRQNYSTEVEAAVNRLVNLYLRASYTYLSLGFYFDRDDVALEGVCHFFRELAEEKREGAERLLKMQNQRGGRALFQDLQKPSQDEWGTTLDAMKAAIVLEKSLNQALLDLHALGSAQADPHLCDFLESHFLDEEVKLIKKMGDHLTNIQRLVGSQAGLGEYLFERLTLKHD
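Apoferritin-based anesthetic binding model; compound displacement of fluorescent 1-AMA measured as endpoint fluorescence after 10 minutes at room temperature, scaled to free-ligand and complex controls.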
Glioma ERSR ind: inducers of ER stress response in human glioma cells | U87-MG GRP78 promoter luciferase reporter, 16 h | Potency, µM, for the others: at the top dose activation, most hits filed as activators | hit rate 0.02% among 420,000 | AID 602332; note: series mostly up to about 76 µM; % of control where 0% means no effect; nearly all actives have a fitted effect of over 35% in size
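Stably transfected U87-MG glioma cells carrying a GRP78-based luciferase sensor; 16 h compound incubation. Luminescence end-point read 10 min after Bright-Glo addition at room temperature.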
12-LOX inh: blocks human arachidonate 12S-lipoxygenase | P18054 | purified 12hLO, xylenol orange hydroperoxide absorbance | Potency, µM (series often up to 108 µM), for the others: at the highest dose activity change, negative = inhibition, actives largely listed as inhibitors | hit rate 1.1% among 580,000 | AID 1671190; note: % is set by controls: 0 for no effect and ±100 for the full control effect
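Hydroperoxide product was detected by ferrous iron/xylenol orange as the 573 to 405 nm absorbance ratio. Arachidonic acid at 40 uM (final) was turned over for 30 min at room temperature by 150 nM human 12hLO, pH 7.0 Hepes buffer, after 15 min compound preincubation.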
Chronic BCR inh: chronic active BCR signaling inhibition | ABC-DLBCL IkBa-CBG/CBR reporter, luminescence ratio, 4 h | Potency, µM (doses to about 46.1 µM), for the others: at the top dose activity change, negative = inhibition, actives largely listed as inhibitors | AID 493014 | hit rate 0.05% among 340,000; active = well fitted inhibition curve with a large enough effect in the signal ratio, with a control signal flat, not every such curve was filed as active; inconclusive = small, poorly fitted or top-dose-only effect, or effect the other way, or a change in a side signal; the % refers to the signal ratio;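 note: plate controls were basal doxycycline-induced cells for no effect and cells given 10 µM MG132 for full effect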
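TMD8 human ABC-DLBCL cells with doxycycline-inducible IκBα–green luciferase fusion and unfused red luciferase, in 0.5% FBS medium; compounds up to 46 uM, 4 h at 37C. Green/red luminescence ratio, filter-overlap corrected, fitted to concentration-response curves.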
* marks the source's active call; other numbers are inactive results; u = inconclusive; x = no result shown; ! = a repeat was not active; [ ] = remark or other dose. Hits are enriched below; roughly 1.1% of the tested compounds scored in any of these assays. Unless noted, calls come from the whole dose curve; as a rule, active = well fitted curve in the direction sought with a large enough effect; inconclusive = small, poorly fitted or top-dose-only effect, or another doubt; inactive = no such curve, though single readings can be large; an effect the other way counts as inactive or inconclusive. Potency is the fitted concentration of half-maximal effect.

SMILES	Anesthetic bind	Glioma ERSR ind	12-LOX inh	Chronic BCR inh
CC1CCCCN1C(=O)Nc1cccc(Cl)c1 (configuration not stated)	22µM*	2%	-1%	u
CCNC(=S)NS(=O)(=O)c1ccc(CC)cc1	-6%	-5%	6.3µM*	-1%
Cc1ccc(C(=O)N(Cc2cccs2)C2CC2)o1	x	x	-27%	x
CCOC(=O)C1=C(c2ccccc2)NC(=S)NC1c1cccc([N+](=O)[O-])c1 (configuration not stated)	-7%	-1%	-15%	-1%
CCSc1ccccc1C(=O)NC12CC3CC(CC(C3)C1)C2	x	x	10%	x
CCNC(=S)NN=C1c2ccccc2-c2ccccc21	-24%	-5%	35µM*	u
CCN1C(=O)CCN(Cc2cccc(OC(F)(F)F)c2)CC12CCOCC2	x	x	5%	x
COCCSc1ccccc1C(=O)Nc1ccc(Br)cc1	-13%	0%	35µM*	0%
CCCc1nc(SCC(=O)c2ccc(F)cc2)c2ccccc2n1	-23%	4%	35µM*	-19%
Cc1ccc(/C=N/Nc2cc(C)nc(N3CCOCC3)n2)cc1	-2%	1%	0%	u
Cc1[nH]c(I)c(C)c1C=O	x	x	14µM*	x
S=C1NC2=C(CCC/C2=C\c2ccccc2)C(c2ccccc2)N1 (configuration not stated)	6%	-3%	u	1%
COc1ccc(Cl)cc1Nc1nc(-c2sc(NC(=O)c3ccco3)nc2C)cs1	-14%	-1%	u	u
CC1CCc2c(sc(/N=C/c3cccnc3)c2C(N)=O)C1 (configuration not stated)	2%	1%	32µM*	-4%
Cc1ccc(C(=O)OCC(=O)c2ccco2)s1	x	x	32µM*	x
CC(C)OC(=O)c1ccc(NC(=O)CSc2cn[nH]c(=O)n2)cc1	x	x	6%	x
Cc1cccc(NNC(=S)Nc2ccccc2)c1	x	4%	u	x
COCCSc1ccccc1C(=O)Nc1ccc(Cl)cc1	-12%	0%	18µM*	-1%
COc1cc(/C=N/Nc2cccc(C)c2)ccc1OC(=O)c1cccs1	-8%	1%	u	-1%
Cn1cc(CNCC2(COc3ccc(C(F)(F)F)cn3)C[C@@H](O)[C@@H](O)C2)cn1 (some centres not stated)	x	x	18µM*	x
C=CCOc1cccc(NC(=O)c2cccc(OCC)c2)c1	x	x	-26%	x
O=C(NCc1ccco1)c1sc(=S)n2c1[nH]c(=O)c1ccccc12	-16%	-2%	16µM*	9%
O=[N+]([O-])c1ccc(Cl)c(CN2CCCCCC2)c1	u	-1%	0.56µM*	-4%
CCOc1ccc(/C=C2\CCC(C3CCCC3)C2=O)cc1 (configuration not stated)	-3%	6%	-7%	8%
O=C(NCCc1c[nH]c2ccc(Cl)cc12)C1CCN(c2nc(Cl)nc3nc[nH]c23)CC1	x	x	2%	x
SMILES	Anesthetic bind	Glioma ERSR ind	12-LOX inh	Chronic BCR inh
O=C1ON=C(c2ccccc2)/C1=C/c1ccc(OS(=O)(=O)c2ccccc2)cc1	-6%	-1%	18µM*	-2%
CC1CCN(C(=O)c2nn(C(C)C)c(=O)c3ccccc23)c2cc(Cl)ccc2S1 (configuration not stated)	x	x	-28%	x
CC(=O)Oc1ccc(C(=O)Nc2ccccc2C(=O)Nc2cccc(C(=O)O)c2)cc1	2%	-2%	16%	-20%
CCSc1nc2c(c(=O)[nH]c(=O)n2C)n1Cc1ccccc1Cl	x	x	32µM*	x
Cc1ccc(C(=O)Nc2cc3c(cc2SCc2ccco2)n(C)c(=O)n3C)cc1	x	x	7.9µM*	x
Cc1ccc2cc(C3C(C#N)=C(N)Oc4c3ccc3cccnc43)c(=O)[nH]c2c1 (configuration not stated)	-14%	9%	25µM*	1%
N#C/C(=C/c1ccc(O)c(O)c1)c1nc2ccccc2[nH]1	-6%	u	7.9µM*	u
COc1cc(Nc2c(C#N)cnc3c(OC)cccc23)cc(OC)c1OC	x	x	3.2µM*	x
O=C1CC2(CCN(C(=O)c3ccccc3F)CC2)CN1C/C=C/c1ccccc1	x	x	27%	x
CC(=O)C1=C(c2ccccc2)OC(N)=C(C#N)C1c1ccccc1C (configuration not stated)	-3%	-4%	-17%	7%
Cc1cc(C)c2[nH]c(=S)cc(C)c2c1	-5%	-3%	6.3µM*!	u
Brc1ccc2nc(-c3ccco3)c(CC3CCCCC3)n2c1	x	u	16µM*	x
CCOc1ccccc1CNS(=O)(=O)c1ccc2c(c1)oc(=O)n2C	-12%	-1%	4µM*	-8%
O=C(CSc1ccc(Cl)cc1)N/N=C/c1ccc([N+](=O)[O-])o1	u	-1%	40µM*	8%
NC(=O)c1ccsc1NC(=O)COC(=O)c1ccc(Cl)cc1F	x	x	-4%	x
COc1ccc(-c2nc3cnc(N4CCN(C)CC4)nc3n(Cc3cccs3)c2=O)cc1	x	-2%	u	x
CCC(=O)OCOc1ccc(/C=C2/CCC(CN(C)C)C2=O)cc1 (configuration not stated)	x	-14%	35µM*	x
CC(=O)NC1(C)CCN(Cc2cccc(-c3ccc4c(ccn4C)c3)c2)C1 (configuration not stated)	x	x	32µM*	x
CN(C)c1nc(=NCc2cccs2)ss1	x	-13%	16µM*	x
COc1ccc(-c2nn(-c3ccccc3)cc2/C=N/NC(N)=S)cc1OC	37%	-1%	32µM*	u
O=C1/C(=C/c2ccccc2F)CCc2ccccc21	x	x	3.2µM*	x
O=C(N/N=C/c1cc([N+](=O)[O-])cc([N+](=O)[O-])c1O)/C(=C\c1cccs1)NC(=O)c1ccccc1	0%	-2%	16µM*	5%
Cc1ccc(NC(=O)Cn2cnnc2C#N)cc1Cl	x	x	-3%	x
CC(C)(C)c1cc(C[C@@H]2CC[C@H](O)[C@@H](CN(CC3CC3)CC3CC3)O2)no1	x	x	29%[176 µM]	x
CCOc1ccc2c(c1)C(NC(C)=O)C(=O)N2CCN1CCOCC1 (configuration not stated)	3%	-4%	0%	1%
CN(C)CCCN(C(=O)c1cccc(C(F)(F)F)c1)c1nc2ccc(F)cc2s1	x	x	35µM*	x
Nn1c(SCc2ncc(-c3ccccc3)o2)nnc1-c1ccccc1F	x	x	6.3µM*	x
